# Results: the supplement of paper PMC9135407
# Where “and” joins values, the source holds several entries; their conditions need not be identical. Equal entries are not always repeated. Structures can show the parent of a compound that is named as a salt. The campaign covered roughly 5,800 compounds. About 620 (11%) showed activity. Many of the other results were omitted from the sample, so actives are more common in it than they were. Values without a mark were called inactive.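 How the source made its calls: active = score above a cut-off or among the top three wells of a plate; in these data no inactive exceeds 0.85.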
# System: primary human hepatic stellate cells (donor 1)
# Test: scaled lipid accumulation score (0 = DMSO-like, 1 = nortriptyline-like); higher = stronger HSC inactivation (lipid re-accumulation), active = hit call of the paper
# Settings: 48 h
# [1] = library stock concentration: 10 mM
# [2] = library stock concentration: 3.33 mM
# [3] = library stock concentration: 1 mM
# [4] = library stock concentration: 80 uM
# [5] = library stock concentration: 400 uM
# [6] = library stock concentration: 2 mM
# [7] = library stock concentration: 15.3 mM
structure (smiles),measurement,setting,value
C[C@](N)(Cc1ccc(O)cc1)C(=O)O [L-alpha-Methyl-p-tyrosine],scaled lipid accumulation score,[1],0.166
CC(C)(C)NS(=O)(=O)c1cncc(-c2cc(F)c3nc(N)nn3c2)c1,scaled lipid accumulation score,[2],≤ 0
same,scaled lipid accumulation score,[1],≤ -0.001
O=C(Cc1ccccc1)NO [Phenylacetohydroxamic acid],scaled lipid accumulation score,[1],≤ 0
CCCC(=O)O[C@]1(C(=O)COC(C)=O)CC[C@H]2[C@@H]3C[C@H](F)C4=CC(=O)C=C[C@]4(C)[C@@]3(F)[C@@H](O)C[C@@]21C [Difluprednate],scaled lipid accumulation score,[2],≤ 0
same,scaled lipid accumulation score,[1],≤ -0.001
O=NN(CCCl)C(=O)NCCCl [Carmustine],scaled lipid accumulation score,library stock concentration: 9.3 mM,≤ 0
same,scaled lipid accumulation score,[1],≤ 0
C[N+](C)(C)CCO.[Br-] [Choline bromide],scaled lipid accumulation score,[1],≤ 0
CC(C)C[C@@H]1NC(=O)[C@H](CCCN)NC(=O)[C@H](C(C)C)NC(=O)[C@H](Cc2ccc(O)cc2)N[C@@H](CCC(=O)O)C(=O)N[C@@H](CC(N)=O)C(=O)[C@@H](Cc2ccccc2)NC(=O)[C@H](Cc2ccccc2)NC(=O)[C@@H]2CCCN2C(=O)[C@@H](Cc2ccccc2)NC1=O [Tyrothricin],scaled lipid accumulation score,library stock concentration: 1.6 mM,≤ 0
same,scaled lipid accumulation score,[1],≤ 0
COC(=O)CCCCCCC1C(O)CC(O)C1CCC(O)CSc1ccccc1F (centres undefined),scaled lipid accumulation score,[3],≤ 0
CC(=O)O/N=C1\C(=O)N(Cc2cc(Cl)ccc2Cl)c2ccc(Cl)cc21,scaled lipid accumulation score,[2],≤ -0.009
same,scaled lipid accumulation score,[1],≤ 0
NC(C(=O)O)c1cc(O)cc(O)c1 (racemic),scaled lipid accumulation score,[1],0.017
C[C@H](O)[C@H](O)[C@@H](O)[C@@H](O)C=O [L-(+)-Rhamnose Monohydrate],scaled lipid accumulation score,[2],≤ 0
same,scaled lipid accumulation score,[1],≤ 0
CC(C)Nc1cccnc1N1CCN(C(=O)c2cc3cc(NS(C)(=O)=O)ccc3[nH]2)CC1 [Delavirdine mesylate],scaled lipid accumulation score,library stock concentration: 4.4 mM,≤ -0.006
COc1cc(Nc2ncc(F)c(Nc3ccc4c(n3)NC(=O)C(C)(C)O4)n2)cc(OC)c1OC [listing 1 of 2 here],scaled lipid accumulation score,[1],1.06 (active)
COc1cc(Nc2ncc3c(n2)-c2ccc(Cl)cc2C(c2c(F)cccc2OC)=NC3)ccc1C(=O)O [Alisertib],scaled lipid accumulation score,[4],≤ 0
same,scaled lipid accumulation score,[5],≤ 0
same,scaled lipid accumulation score,[6],≤ 0
same,scaled lipid accumulation score,[1],≤ 0
C=CC(=O)Nc1cccc(Nc2nc(Nc3ccc(OCCOC)cc3)ncc2F)c1,scaled lipid accumulation score,[2],≤ -0.009
same,scaled lipid accumulation score,[1],0.576
COc1cc(Nc2ncc(F)c(Nc3ccc4c(n3)NC(=O)C(C)(C)O4)n2)cc(OC)c1OC.O=S(=O)(O)c1ccccc1,scaled lipid accumulation score,[1],0.882 (active)
COc1cc(Nc2ncc(F)c(Nc3ccc4c(n3)N(COP(=O)(O)O)C(=O)C(C)(C)O4)n2)cc(OC)c1OC [Fostamatinib (R788)] [listing 1 of 2 here],scaled lipid accumulation score,[1],1.01 (active)
COc1cc(Nc2ncc(F)c(Nc3ccc4c(n3)NC(=O)C(C)(C)O4)n2)cc(OC)c1OC [R406 (free base)],scaled lipid accumulation score,[2],0.918 (active)
same,scaled lipid accumulation score,[1],1.16 (active)
COc1cc(Nc2ncc(F)c(Nc3ccc4c(n3)NC(=O)C(C)(C)O4)n2)cc(OC)c1OC [listing 2 of 2 here],scaled lipid accumulation score,[4],≤ 0
same,scaled lipid accumulation score,[5],0.072
same,scaled lipid accumulation score,[6],0.159
same,scaled lipid accumulation score,[2],0.03
C=CC(=O)Nc1cccc(Nc2nc(Nc3ccc(OCCOC)cc3)ncc2F)c1 [Spebrutinib],scaled lipid accumulation score,[4],≤ -0.001
same,scaled lipid accumulation score,[5],≤ -0.001
same,scaled lipid accumulation score,[6],≤ -0.001
same,scaled lipid accumulation score,[1],0.202
COc1cc(Nc2ncc3ccn(-c4cccc(CCC#N)c4)c3n2)cc(OC)c1OC [Keratinocyte Differentiation Inducer],scaled lipid accumulation score,[2],0.501 and ≤ 0
COc1cc(Nc2ncc3c(n2)-c2ccc(Cl)cc2C(c2c(F)cccc2OC)=NC3)ccc1C(=O)O [Alisertib (MLN8237)],scaled lipid accumulation score,[2],≤ 0
same,scaled lipid accumulation score,[1],≤ 0
COc1cc(Nc2ncc(F)c(Nc3ccc4c(n3)N(COP(=O)(O)O)C(=O)C(C)(C)O4)n2)cc(OC)c1OC [Fostamatinib (R788)] [listing 2 of 2 here],scaled lipid accumulation score,[2],0.198
CCCC(CCC)C(=O)O[C@H]1C[C@H]2CC[C@@H](C1)[N+]2(C)C [Anisotropine methyl bromide],scaled lipid accumulation score,[1],0.296
OC[C@H]1O[C@H](O[C@H]2[C@H](O)[C@@H](O)C(O)O[C@@H]2CO)[C@H](O)[C@@H](O)[C@@H]1O (some centres undefined),scaled lipid accumulation score,[1],≤ 0
Nc1nc2c(ccc3ccccc32)s1,scaled lipid accumulation score,[1],≤ 0
CC1=C(C)C(=O)C(CCCCC#CCCCC#CCO)=C(C)C1=O [Docebenone],scaled lipid accumulation score,library stock concentration: 6.1 mM,≤ -0.006
CC1=C(C)C(=O)C(CCCCC#CCCCC#CCO)=C(C)C1=O,scaled lipid accumulation score,[1],0.105
same,scaled lipid accumulation score,[7],≤ -0.012
O=C(O)CCNc1cc(N2CCc3ccccc3CC2)nc(-c2cccnc2)n1,scaled lipid accumulation score,[4],≤ 0
same,scaled lipid accumulation score,[5],≤ 0
same,scaled lipid accumulation score,[6],≤ 0
same,scaled lipid accumulation score,[1],≤ 0
CC(C)(C)OC(=O)N[C@H]1CCCCC/C=C\[C@@H]2C[C@@]2(C(=O)NS(=O)(=O)C2CC2)NC(=O)[C@@H]2C[C@@H](OC(=O)N3Cc4cccc(F)c4C3)CN2C1=O [Danoprevir (ITMN-191)],scaled lipid accumulation score,[2],0.049
same,scaled lipid accumulation score,[1],≤ 0
CO[C@H]1C[C@@H]2CC[C@@H](C)[C@@](O)(O2)C(=O)C(=O)N2CCCC[C@H]2C(=O)O[C@H]([C@H](C)C[C@@H]2CC[C@@H](O)[C@H](OC)C2)CC(=O)[C@H](C)/C=C(\C)[C@@H](O)[C@@H](OC)C(=O)[C@H](C)C[C@H](C)/C=C/C=C/C=C/1C [Rapamycin],scaled lipid accumulation score,[4],≤ 0
same,scaled lipid accumulation score,[5],≤ 0
same,scaled lipid accumulation score,[3],≤ 0
same,scaled lipid accumulation score,[6],≤ 0
same,scaled lipid accumulation score,[2],≤ 0
same,scaled lipid accumulation score,[1],≤ 0
CO[C@H]1C[C@@H]2CC[C@@H](C)[C@@](O)(O2)C(=O)C(=O)N2CCCC[C@H]2C(=O)O[C@H]([C@H](C)C[C@@H]2CC[C@@H](O)[C@H](OC)C2)CC(=O)[C@H](C)/C=C(\C)[C@@H](O)[C@@H](OC)C(=O)[C@H](C)C[C@H](C)/C=C/C=C/C=C/1C [Rapamycin (Sirolimus)],scaled lipid accumulation score,[2],0.037
same,scaled lipid accumulation score,[1],≤ 0
O=C1NC(=O)c2c1c(-c1ccccc1)cc1[nH]c3ccc(O)cc3c21,scaled lipid accumulation score,[1],≤ -0.055 and ≤ -0.001
OCCN1CCN(CCCN2c3ccccc3Sc3ccc(C(F)(F)F)cc32)CC1 [Fluphenazine dihydrochloride],scaled lipid accumulation score,,0.627
same,scaled lipid accumulation score,[1],≤ -0.07
OCCN1CCN(CCCN2c3ccccc3Sc3ccc(C(F)(F)F)cc32)CC1 [Fluphenazine hydrochloride],scaled lipid accumulation score,[1],0.407
OCCN1CCN(CCCN2c3ccccc3Sc3ccc(C(F)(F)F)cc32)CC1,scaled lipid accumulation score,[1],1.34 (active)
CC(C)(O)C1CCC(C)(C2C(O)CC3(C)C4CC(OC5OC(CO)C(O)C(O)C5O)C5C(C)(C)C(OC6OCC(O)C(O)C6O)CCC56CC46CCC23C)O1 (centres undefined) [Astragaloside A],scaled lipid accumulation score,[2],0.019
same,scaled lipid accumulation score,[1],≤ 0
"CCCCC/C=C\C/C=C\C/C=C\CCCC/C=C\CCC(=O)O [cis-4,10,13,16-Docosatetraenoic Acid]",scaled lipid accumulation score,[3],≤ 0
CCCCC[C@H](O)/C=C/[C@H]1[C@H](O)CC(=O)[C@@H]1C/C=C\CCCC(=O)OC [Prostaglandin E2 methyl ester],scaled lipid accumulation score,[3],≤ 0
C[C@@H](NCCCc1cccc(C(F)(F)F)c1)c1cccc2ccccc12 [Cinacalcet HCl],scaled lipid accumulation score,[2],0.207
same,scaled lipid accumulation score,[1],0.351
O=C1CC(=O)c2c(Cl)c(Cl)c(Cl)c(Cl)c21,scaled lipid accumulation score,[2],≤ -0.009
same,scaled lipid accumulation score,[1],0.011
CC(C)n1cnc2c(NCCc3ccc(O)cc3)nc(-c3csc4ccccc34)nc21 [StemRegenin 1 (SR1)] [listing 1 of 2 here],scaled lipid accumulation score,[2],≤ 0
CC(C)n1cnc2c(NCc3ccccc3)nc(NCCO)nc21 [N9-Isopropylolomoucine],scaled lipid accumulation score,[7],≤ -0.012
CC(C)n1cnc2c(NCCc3ccc(O)cc3)nc(-c3csc4ccccc34)nc21 [StemRegenin 1 (SR1)] [listing 2 of 2 here],scaled lipid accumulation score,[1],0.919 (active)
CC\C=C/C=C/C=C/C=C\CCCCCCCC(=O)O [cis-Parinaric Acid],scaled lipid accumulation score,[3],0.028
CC(C)Oc1ccc(C(=O)c2ccc(NC3=NCCN3)cc2)cc1,scaled lipid accumulation score,[3],0.073
CC(=O)Nc1nc2c(Oc3cc(-c4ccc(C(F)(F)F)cc4)ncn3)cccc2s1,scaled lipid accumulation score,[2],≤ -0.009
same,scaled lipid accumulation score,[1],0.221
CN1CCC(Nc2ncc3ncnc(Nc4ccc(F)c(Cl)c4)c3n2)CC1.Cl.Cl [BIBX 1382 dihydrochloride],scaled lipid accumulation score,[1],1.61 (active)
COc1ccc(F)c(F)c1C(=O)c1cnc(NC2CCN(S(C)(=O)=O)CC2)nc1N,scaled lipid accumulation score,[2],0.082
same,scaled lipid accumulation score,[1],0.057
CCN(CC)CC1CCN(c2ncc3ncnc(Nc4ccc(F)c(Cl)c4)c3n2)CC1.Cl.Cl [BIBU 1361 dihydrochloride],scaled lipid accumulation score,[1],1.06 (active)
COc1ccc(CC(=O)NC(/N=C(\NC#N)Nc2cccc3ncccc23)C(C)(C)C)cc1OC (centres undefined),scaled lipid accumulation score,[1],0.014
O=C(O[C@@H]1Cc2c(O)cc(O)cc2O[C@@H]1c1cc(O)c(O)c(O)c1)c1cc(O)c(O)c(O)c1 [Epigallocatechin gallate],scaled lipid accumulation score,[4],≤ 0
same,scaled lipid accumulation score,[5],≤ 0
same,scaled lipid accumulation score,[6],≤ 0
same,scaled lipid accumulation score,[1],≤ 0
O=C(O[C@@H]1Cc2c(O)cc(O)cc2O[C@@H]1c1cc(O)c(O)c(O)c1)c1cc(O)c(O)c(O)c1 [(-)-Epigallocatechin Gallate],scaled lipid accumulation score,[3],≤ 0
Oc1nc(-c2ccc(C(F)(F)F)cc2)nc2c1CSCC2,scaled lipid accumulation score,[3],≤ 0
same,scaled lipid accumulation score,[2],≤ 0
same,scaled lipid accumulation score,[1],≤ 0 and 0.004
